Source: ChEMBL document CHEMBL3988442, “University of Dundee, Small-Polar-MMV Screening Library” (2021)
Among all 69,000 compounds or so, about 950 (1.4%) showed an effect of 50% or more. Many of the other results were omitted from the sample, so strong results are more common in it than they were.

test system: Mycobacterium tuberculosis; experiment: Cornell M. t heat shock assay; type: functional, organism-based; set-up: dose or concentration left out as unconfirmed; further: in the data most compounds retested in dose-response had high values

| SMILES | Percent Effect [%] |
| --- | --- |
| COCCN(C)C1COC2(CCN(Cc3ccccn3)CC2)C1.O=C(O)C(F)(F)F.O=C(O)C(F)(F)F (stereo not given) | -27.77 |
| CCc1ccc(CN(C)Cc2nc(COc3ccccc3)no2)nc1 | 62.03 |
| CC(C)OCCCN(Cc1ccncc1)Cc1cc(F)ccc1F.Cl | -8.981 |
| CCc1nc(CN2CCCN(C(=O)c3cnc[nH]3)CC2)cs1 | 30.64 |
| COC[C@]1(O)CCN(Cc2c[nH]c(CC3CCCC3)n2)CC1(C)C | -12.53 |
| O=C(O)C(F)(F)F.O=C(O)C(F)(F)F.O=C1Nc2ccccc2C12CCN(Cc1ccccn1)CC2 | -17.02 |
| Cc1nn(C)c(C)c1S(=O)(=O)NCCn1ccc(-c2cccs2)n1 | -25.61 |
| Cc1ccc2c(c1)C1(CCNCC1)CC2OCC1CC1 (stereo not given) | 13.82 |
| O=C(N[C@@H]1CN(CC2CC2)[C@@H]2CCCO[C@@H]21)c1cscn1.O=C(O)C(F)(F)F | 21.59 |
| CN(CCC(O)c1ccccc1)Cc1ccccc1C#N (stereo not given) | 79.67 |
| O=C(Cc1ccsc1)N1C[C@@H]2OCCN(CC3CCCO3)[C@@H]2C1.O=C(O)C(F)(F)F (stereo not given in full) | -30.31 |
| CN1CCN([C@@H]2CCN(CC3=Cc4cc(Cl)ccc4OC3)C[C@H]2O)CC1 | -1.479 |
| Cc1ccc(C(C)N(C)Cc2nc3c(cnn3C)c(=O)[nH]2)s1 (stereo not given) | 59.53 |
| O=C(O)C(F)(F)F.O=C(c1ccc[nH]1)N1CCc2onc(COc3cccnc3)c2C1 | 7.093 |
| c1csc(N2CCCN(Cc3noc(C4CC4)n3)CC2)n1 | -6.96 |
| CC(C)NC(=O)CC1COC2(CCN(Cc3cccnc3)CC2)C1.O=C(O)C(F)(F)F.O=C(O)C(F)(F)F (stereo not given) | -3.493 |
| CO[C@@H]1CN(c2ccccc2)S(=O)(=O)[C@@]12CCN(C(C)=O)C2 | 16.02 |
| CC(C)c1nc2c(n1C)CCN(Cc1cccc(OCC(N)=O)c1)C2 | -13.93 |
| Cc1ccc(CN2Cc3nnn(C)c3C(COCC3CC3)C2)s1.O=C(O)C(F)(F)F (stereo not given) | -11.83 |
| CC(C)CCN1C[C@H]2C[C@H](C(=O)N3CCCC3)[C@@H](C1)O2.O=C(O)C(F)(F)F | 37.85 |
| Fc1cc(F)cc(CN2CCC(c3cc4ncccc4cn3)CC2)c1 | 17.06 |
| CNC(=O)CNCc1c[nH]nc1-c1cc2ccccc2o1.Cl | 4.817 |
| CC(C)=CCN1C(=O)[C@H]2CC[C@@H]1CN(c1ncccn1)C2 | -39.45 |
| c1ccc(-c2nc(CNCC3CCCN3c3cccnn3)co2)cc1 (stereo not given) | 102.8 |

| SMILES | Percent Effect [%] |
| --- | --- |
| NC(=O)c1ccc(S(=O)(=O)NCCc2ccccn2)cc1 | 2.755 |
| COc1cccc(CN2C[C@@H]3COC[C@]3(COCc3ccccn3)C2)c1.O=C(O)C(F)(F)F.O=C(O)C(F)(F)F | -27.12 |
| CN(C)C(C(=O)N1CCCC1)c1ccccc1F (stereo not given) | 12.45 |
| CC(C)NC(=O)C1(CC2CC(c3ccc(F)cc3)=NO2)CCNCC1.O=C(O)CC(O)(CC(=O)O)C(=O)O (stereo not given) | -19.28 |
| Cc1cn2c(n1)C(CNCC1=Cc3ccccc3OC1)CCC2 (stereo not given) | 28.86 |
| CCCC(=O)N1CCCC(c2cc3cccnc3c(O)n2)C1 (stereo not given) | -27.54 |
| Cn1cccc1C(=O)N1C[C@H]2CN(CC3CC3)C(=O)[C@H]2C1 | 12.5 |
| Cc1nc2ccccc2nc1CN1CCCC1Cn1cccn1 (stereo not given) | 61.51 |
| CCS(=O)(=O)N1CCC2(CCCN(Cc3ccc(F)c(F)c3)C2=O)C1 (stereo not given) | -4.443 |
| CCSCCNc1nc2c(s1)c(C)nn2C | 6.366 |
| O=C1CCCC2=C1C(c1ccc(Cl)cc1Cl)Nc1nonc1N2 (stereo not given) | 15.96 |
| Cl.O=C1CC2(CCNCC2)C(=O)N1Cc1ccc(F)cc1 | -13.65 |
| Cc1nc(CN(C)C)cc(N2CCCC(COc3ccc(F)cc3)C2)n1 (stereo not given) | 82.2 |
| CCn1cc(NC(=O)CN2CCC(Oc3ccc(F)cc3)CC2)c(C)n1.Cl | -4.397 |
| Cc1nc(CO[C@@H]2CN(Cc3ccccn3)[C@@H]3COC[C@@H]32)cs1 | -33.39 |
| CNC(=O)c1ccc2c(c1)C1(CCN(CCOC)CC1)C(=O)N2.O=C(O)C(F)(F)F | -17.93 |
| CCN(Cc1cccc(Cl)c1)Cc1ncc(C(C)(C)C)o1 | -28.51 |
| CC(Nc1nc(-c2ccccc2)nc2c1CCNCC2)c1cccnc1 (stereo not given) | 73.2 |
| Cc1ccc(C(=O)N2CCN3C[C@H](Oc4cccnc4)C[C@H]3C2)cn1.O=C(O)C(F)(F)F.O=C(O)C(F)(F)F.O=C(O)C(F)(F)F | -27.6 |
| O=C(Nc1ccccc1)N1C(CO)[C@]2(O)CC[C@H]1CC2 (stereo not given in full) | -13.23 |
| O=C(O)C(F)(F)F.O=C(O)C(F)(F)F.O=C(O)C(F)(F)F.c1ccc(COC[C@H]2CC[C@H]3[C@H](CCN3Cc3ccccn3)O2)nc1 | 4.762 |
| CCOc1cccc2c1OCC(=O)N(c1ccc(N(C)C)cc1)C2 | 78.25 |
| CCOCCNc1nc(-c2ccncc2)nc2c1CCNCC2 | -10.32 |
| Cc1ccc2cc(C(=O)NCCN3CCS(=O)(=O)CC3)c(C)nc2c1 | 96.87 |

| SMILES | Percent Effect [%] |
| --- | --- |
| CCC1(O)CCCN(c2nc(-c3ccccn3)nc3c2c(C)nn3C)C1 (stereo not given) | 100.9 |
| Cc1ccoc1C(=O)N1CCc2ccc(=O)n(CCN(C)C)c2CC1.O=C(O)C(F)(F)F | -10.47 |
| CCc1cc(N(C)Cc2cc[nH]n2)n2nc(C)c(C)c2n1 | 19.05 |
| Br.O=C(CN(C1=NCCCC1)c1ccccc1)c1ccc2c(c1)OCCO2 | -15.61 |
| O=C(CCC1CCCC1)N1CCC(c2ncc3c(n2)CCNC3)CC1 | 14.08 |
| CCOCC(=O)Nc1nccn1Cc1ccccc1Cl | 94.36 |
| CCS(=O)(=O)Nc1cnn(Cc2cccc(C)c2)c1 | -6.735 |
| Cc1noc(C)c1C(=O)N1Cc2ncn(C)c2C(COCC2CC2)C1.O=C(O)C(F)(F)F (stereo not given) | 16.79 |
| O=C(CN1CCCC(c2ccn[nH]2)C1)Nc1nncs1 (stereo not given) | 98.23 |
| Cl.O=C(NC1CCCC1)C1(Cc2cc(C3CCOC3)no2)CCNCC1 (stereo not given) | 5.68 |
| O=C(NCC1CCCCC1)N1C[C@H]2C[C@H](C(=O)N3CCCC3)[C@@H](C1)O2 | -29.22 |
| CC(=O)N1CCN(Cc2ccc(C)o2)CC2(CC(=O)N(C)C2)C1.O=C(O)C(F)(F)F (stereo not given) | -2.414 |
| O=C(Cc1ccccc1)N1CCCC2(COCCN(CC3CC3)C2)C1.O=C(O)C(F)(F)F (stereo not given) | -3.666 |
| CC(CNS(N)(=O)=O)Oc1cccc(Cl)c1 (stereo not given) | -31.66 |
| O=C(O)C(F)(F)F.c1cc(COC[C@H]2CCC[C@]23CNCCO3)ccn1 | 31.7 |
| O=C(O)C(F)(F)F.O=C1COC2(CCN(S(=O)(=O)C3CC3)CC2)CN1c1cccnc1 | -24.7 |
| COCCCNC(=O)CN(C)C(=O)c1cc(C)ccc1O | 5.458 |
| Cc1cccc(CN2CCCC3(CCN(C4CCSCC4)C3)C2=O)c1 (stereo not given) | 68.24 |
| O=C(NCC1CC1)[C@@H]1CCO[C@@H]2CCN(CCc3ccccc3)C[C@H]21.O=C(O)C(F)(F)F | -21.47 |
| Cn1cccc1CN1CCc2ncnc(-c3cccnc3)c2CC1 | -25.32 |
| O=C(O)C(F)(F)F.O=C(O)C(F)(F)F.O=C(O)C(F)(F)F.c1cncc(CN2CCC3(CC2)CC(c2cccnc2)CO3)c1 (stereo not given) | -27.59 |
| Cl.O=C(c1cccc(F)c1)N1CCCC1c1ncc2c(n1)CCNC2 (stereo not given) | -29.7 |
| COc1cccc(OC)c1CNC(Cc1ccsc1)c1ccc(C)cn1 (stereo not given) | 103.5 |
| CN(Cc1cccnc1)c1nc(-c2ccccn2)nc2c1CCNCC2 | 7.828 |

| SMILES | Percent Effect [%] |
| --- | --- |
| Cc1nc(N2CCCC2)nc2c1CCN(Cc1ccsc1)CC2.O=C(O)C(F)(F)F | 100.4 |
| CC(C)c1cc(NC(=O)CN2CCCC2Cn2cncn2)on1 (stereo not given) | -8.042 |
| COCCNC(=O)c1cccnc1Oc1ccc(Cl)cc1 | 50.01 |
| Cc1nnc(NCc2ccccc2F)c(C#N)c1C | 88.29 |
| Cc1ccc(NCc2ccc(C#N)cc2)c(CN(C)C)c1 | -24.71 |
| Cc1cnn(CC2CCCN2Cc2noc(-c3ccccc3)n2)c1 (stereo not given) | -2.457 |
| CN1CC(=O)N(c2ccsc2)CC12CCN(C(=O)N1CCCC1)C2.O=C(O)C(F)(F)F (stereo not given) | -15.35 |
| CC(=O)c1cc(CN2C[C@H]3CC[C@@H]2CN(S(=O)(=O)N(C)C)C3)cs1 | -20.68 |
| Cc1ccc(C2CCCCCN2Cc2cn(C)nc2C)s1 (stereo not given) | 11.6 |
| CCC(C)NC(=O)Cn1c(Nc2cc(C)cc(C)c2)nc(C)cc1=O (stereo not given) | 104.5 |
| Br.Cc1cccc(N(CC(=O)c2ccccc2)C2=NCCCCC2)c1 | 15.52 |
| Cc1nc[nH]c1CN1C[C@@H]2CC[C@H](C1)N(C(=O)CCn1cncn1)C2 | 2.899 |
| COc1c[nH]c(C(=O)Nc2nc(C(C)(C)C)cs2)cc1=O | 39.24 |
| CC(C)CC(=O)N1CC(=O)N(Cc2ccco2)CC(O)C1 (stereo not given) | 14.12 |
| O=C(O)C(F)(F)F.O=C(O)C(F)(F)F.c1cncc(OCC2CN(Cc3ccsc3)Cc3nccn3C2)c1 (stereo not given) | -18.26 |
| Cc1nc(COCC2CN(C(N)=O)Cc3nccn3C2)cs1.O=C(O)C(F)(F)F (stereo not given) | -0.7889 |
| CC(=O)Nc1ccc(OCc2noc(C(=O)N3CCCC3)n2)cc1 | 4.312 |
| COc1ccc(F)cc1C(=O)N1C[C@H]2C[C@H](OC)C[C@H]2C1 | -3.804 |
| O=C(O)C(F)(F)F.O=C(c1c[nH]cn1)N1CCC(F)(F)C2(CCN(c3cccc(F)c3)C2)C1 (stereo not given) | 53.67 |
| CN(Cc1cc2n(n1)CCNC2)Cc1n[nH]c2c1CCC2 | -1.948 |
| Cc1cccc(CN2CCC(NCC3CNc4cc(C)nn4C3)CC2)c1 (stereo not given) | 108.8 |
| CCN1CCC2(C=C(C(=O)NC3CC3)c3ccccc32)CC1.O=C(O)C(F)(F)F | -9.893 |
| COc1cc(C(=O)NS(=O)(=O)c2cccc(C#N)c2)cc(OC)c1Br | -8.929 |
